Bioassay records as filed in PubChem.
ATXN2 expr inh: Primary qHTS for Inhibitors of ATXN expression | HEK-293 ATXN2-luciferase reporter, luminescence, 24 h | Potency, µM (highest dose often 57 µM), usual class: inhibitors | actives 0.72% (n = 360,000); also: nearly all actives have a fitted effect of over 55% in size
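qHTS (up to 57 uM final) was run with 24 h compound exposure of reporter cells at 37 °C. Each well was multiplexed: SteadyGlo luminescence measured ATXN2-luciferase expression after a fluorogenic Gly-Phe-AFC viability readout (25 uM final).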
TGFb SMAD3 inh: qHTS for Inhibitors of TGF-b | actives 1.2% (n = 410,000) | Potency, µM (highest dose often 46.1 µM), most hits filed as inhibitors | HepG2 CAGA-GFP TGF-b/SMAD3 reporter, GFP fluorescence, 18 h; TGF-beta stimulated, 500 pg/mL final; also: nearly all actives have a fitted effect of over 65% in size
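Smad-responsive CAGA-GFP expression was quantified in HEPG2 cells exposed to compounds and 500 pg/mL final TGF-beta for 18 h at 37 degrees C; unstimulated wells defined full inhibition.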
S2 tox: Viability Counterscreen for Primary qHTS for Inhibitors of ATXN expression. S2 cells (HEK-293 line with an ATXN2-luciferase reporter) viability, CellTiter-Fluor protease fluorescence, 24 h. Potency, µM (top dose mostly 56.7 µM), most hits filed as cytotoxic. actives 0.49% (n = 400,000). AID 651635, 2014; also: nearly all actives have a fitted effect of over 40% in size
HepG2 viability: qHTS for Inhibitors of TGF-b: Cytotox Counterscreen; HepG2 CAGA-GFP viability, ATP luminescence, 18 h; Potency, µM (titrated, usually from 46.1 µM), actives largely listed as cytotoxic; actives 0.76% (n = 410,000); AID 588856, 2011
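CellTiter-Glo luminescence gave cytotoxicity after 18 hours at 37 degrees C. The cells were HepG2 CAGA-GFP in 1% FBS DMEM, stimulated with 500 pg/mL TGF-beta after compound addition. %Activity was normalised to no-cell wells (complete cell-killing) and DMSO (no toxicity), and curves were fitted and classified.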
Large screens that a line does not name were inactive. This is a sample that favours compounds with a hit; in the whole collection about 2.3% have one here. Calls follow the shape of the dose curve; as a rule, active = well fitted curve in the direction sought with a large enough effect; inconclusive = small, poorly fitted or top-dose-only effect, or another doubt; inactive = no such curve, though single readings can be large; an effect the other way counts as inactive or inconclusive.

Cc1c(CCNC(=O)c2ccc(Br)o2)sc2nc(-c3ccc(Cl)cc3)nn12	TGFb SMAD3 inh 11µM (no result: ATXN2 expr inh, S2 tox)
Cc1ccc(CN2CCN(CCCn3cnc4c(OCc5ccccc5)ncnc43)CC2)cc1	ATXN2 expr inh inconclusive, TGFb SMAD3 inh inconclusive, S2 tox inconclusive
Cc1ccc(NC(=S)NNc2ncc(C(F)(F)F)cc2Cl)cc1	ATXN2 expr inh 17µM, TGFb SMAD3 inh inconclusive
Cn1c(-c2ccccc2)c(C#Cc2ccc(N)cc2)c2ccccc21	TGFb SMAD3 inh 3.5µM
O=[N+]([O-])/C=C/c1cn(Cc2ccc(Cl)cc2)c2ccccc12	ATXN2 expr inh inconclusive, S2 tox inconclusive, HepG2 viability 3.5µM
CCCCn1c(NCc2ccc(N(C)C)cc2)nc2ccccc21	ATXN2 expr inh inconclusive, TGFb SMAD3 inh 16µM, S2 tox inconclusive
CCOC(=O)C1CCN(C(=O)c2ccc3c(=O)n4nc(Nc5ccccc5OC)sc4nc3c2)CC1	none (no result: ATXN2 expr inh)
CS(=O)(=O)c1ccc(C(=O)OCC(=O)N2CCc3ccccc32)cc1[N+](=O)[O-]	TGFb SMAD3 inh inconclusive (no result: ATXN2 expr inh, S2 tox)
CCN(CC)c1ccc(-c2nnc(SCC(=O)NCc3ccco3)n2C)cc1	none (no result: ATXN2 expr inh, S2 tox)
CCOC(=O)Cc1ccc(NC(=O)n2ncc3cc(Cl)ccc32)cc1	ATXN2 expr inh 20µM
CCC(=O)Oc1ccc2c(c1)CC[C@@H]1[C@@H]2CC[C@@]2(C)[C@H]1C[C@@H](OC(=O)CC)[C@@H]2OC(=O)CC	none (no result: TGFb SMAD3 inh, HepG2 viability)
CS(=O)(=O)c1ccc(Sc2nc3ccccc3s2)c([N+](=O)[O-])c1	ATXN2 expr inh inconclusive, TGFb SMAD3 inh inconclusive, S2 tox inconclusive
Cn1c(/C=C/c2ccccc2)nc2ccccc2c1=O	none
COc1cccc(NC(=O)C(=O)NCCc2ccc(F)cc2)c1	HepG2 viability 20µM
COc1cc(CNCCc2ccccc2)cc(Br)c1OCC(=O)Nc1ccccc1C	TGFb SMAD3 inh inconclusive, S2 tox 28µM (no result: ATXN2 expr inh)
c1ccc(CCCNCCCn2cnc3c(OCc4ccccc4)ncnc32)cc1	ATXN2 expr inh inconclusive, TGFb SMAD3 inh inconclusive, S2 tox 25µM
COC(=O)c1ccc(Cn2cc(/C=C\[N+](=O)[O-])c3ccccc32)o1	ATXN2 expr inh inconclusive, TGFb SMAD3 inh inconclusive, S2 tox inconclusive
CC(/C=C/c1ccc(N(C)C)cc1)=N/N=C1/NC(=O)CC(C(=O)Nc2ccc(Cl)cc2)S1 (centres undefined)	TGFb SMAD3 inh 10µM, S2 tox inconclusive
CN(C)C(=O)c1ccc(S(=O)(=O)c2ccc(NC(=O)[C@@](C)(O)C(F)(F)F)c(Cl)c2)cc1	none (no result: TGFb SMAD3 inh, S2 tox, HepG2 viability)
O=C(CSc1nnc(-c2ccccc2Br)o1)Nc1nncs1	HepG2 viability 16µM
O=C1CCN(CCc2ccccc2)CCN1[C@H](COc1ccccc1)c1ccccc1	TGFb SMAD3 inh 10µM, S2 tox inconclusive
COc1ccc(-n2nnnc2S(=O)(=O)CC(=O)N2CCCCC2)cc1	ATXN2 expr inh 13µM, TGFb SMAD3 inh inconclusive, S2 tox 10µM, HepG2 viability 13µM
C(=Nc1ccc(/C=C/c2ccnc3ccccc23)cc1)c1ccco1	none (no result: ATXN2 expr inh, S2 tox)
O=C(NCCc1ccccc1F)c1ccc2c(c1)OCCO2	ATXN2 expr inh 0.562µM, S2 tox inconclusive
Cc1ccc(-c2nnc(SCCC(=O)Nc3ccccc3)n2C)cc1	none (no result: ATXN2 expr inh, S2 tox)
CC(O)CNCCCOc1ccc(Cl)cc1C(C)(C)C (centres undefined)	ATXN2 expr inh 34µM, TGFb SMAD3 inh inconclusive, S2 tox inconclusive
Cc1ccc(NC(=S)/C(C#N)=C2/Nc3ccccc3S2)cc1	TGFb SMAD3 inh 20µM (no result: ATXN2 expr inh)
CC1=C(C(=O)Nc2ccccc2)C(c2ccc(O)cc2)n2nc(-c3ccc(Cl)cc3)nc2N1 (centres undefined)	TGFb SMAD3 inh inconclusive, S2 tox 28µM
O=C(Nc1cccc([N+](=O)[O-])c1)c1ccncc1	TGFb SMAD3 inh inconclusive
Cc1cc(C)c(S(=O)(=O)Nc2ccc3c(c2)CCC3)c(C)c1	ATXN2 expr inh inconclusive, TGFb SMAD3 inh 18µM
Oc1[nH]c2ccccc2c1N=NC(=S)NCC1CCCO1 (centres undefined)	ATXN2 expr inh inconclusive
COc1ccc(C(OCC(O)CNCCc2ccc(S(N)(=O)=O)cc2)c2ccc(OC)cc2)cc1 (centres undefined)	none
CCc1ccc(NS(=O)(=O)c2ccc(-c3cc(C)no3)cc2)cc1	TGFb SMAD3 inh inconclusive, HepG2 viability 11µM (no result: ATXN2 expr inh, S2 tox)
CCCCCNc1nc(NCCCO)c(C#N)c2c1CN(C)CC2	none
COc1ccc(C(N)c2csc(Nc3ncccn3)n2)cc1 (centres undefined)	none
Cc1cnc(C(=O)NCc2c(C)ncc3c2CCN(C(=O)/C=C/c2cccs2)C3)cn1	none (no result: ATXN2 expr inh, TGFb SMAD3 inh, HepG2 viability)
CCN(CCCN(C)C)c1ccc(/C=C/c2ccnc3ccccc23)cc1	none (no result: ATXN2 expr inh, S2 tox)
CCN(CC)S(=O)(=O)c1cc(C(=O)Nc2ccccc2[N+](=O)[O-])ccc1Cl	TGFb SMAD3 inh 16µM
COCCOC(=O)C1=C(C)NC2=C(C(=O)CC(c3ccccc3OC)C2)C1c1cccc(O)c1 (centres undefined)	none (no result: TGFb SMAD3 inh, S2 tox, HepG2 viability)
COc1ccc(/C=c2\[nH]c(=O)/c(=C/c3ccc(OC)c(OC)c3)[nH]c2=O)cc1OC	none (no result: ATXN2 expr inh, S2 tox)
Cc1cc(C)c(NC(=O)Cn2c(=O)n(Cc3ccc(C(=O)NCc4ccco4)cc3)c(=O)c3sccc32)c(C)c1	TGFb SMAD3 inh 10µM (no result: ATXN2 expr inh, S2 tox)
CCOc1ccccc1-c1cc(C(=O)N/N=C/c2ccc3c(c2)OCO3)c2ccccc2n1	none
O=C(N/N=C/c1ccc(-c2cccc(C(F)(F)F)c2)o1)c1ccccc1Br	TGFb SMAD3 inh 20µM, S2 tox inconclusive
CC1=C(C(=O)OC(C)C)C(c2cccc([N+](=O)[O-])c2)C(C(=O)OC2CN(C(c3ccccc3)c3ccccc3)C2)=C(N)N1 (centres undefined)	ATXN2 expr inh 32µM, S2 tox 35µM (no result: TGFb SMAD3 inh, HepG2 viability)
COc1ccc(-c2cc(-c3nc4ccccn4c3NCc3ccccc3)ccc2OC)cc1	ATXN2 expr inh 4µM, TGFb SMAD3 inh inconclusive, S2 tox 7.9µM
Cc1cccc(COCC(Cc2ccccc2)N2CCN(C(=O)c3ccc(Cl)c(Cl)c3)CCC2=O)c1 (centres undefined)	ATXN2 expr inh inconclusive, TGFb SMAD3 inh inconclusive, S2 tox inconclusive
Cc1cccc(Cn2cc(/C=C/[N+](=O)[O-])c3ccccc32)c1	TGFb SMAD3 inh 7.9µM, S2 tox inconclusive
Cc1cc(C2=NNC(=NC3CC3)SC2)c(C)n1-c1ccccc1F	ATXN2 expr inh 0.28µM, TGFb SMAD3 inh inconclusive
C[N+]1(CC(=O)c2c3ccccc3cc3ccccc23)CCOCC1	none (no result: ATXN2 expr inh, S2 tox)
CN(Cc1ccccc1)C(=O)c1ccc(CSc2nc3cccnc3n2Cc2ccccc2)cc1	TGFb SMAD3 inh 20µM, S2 tox inconclusive
COc1ccc(OCCCC(=O)Nc2cccc(SC)c2)cc1	none
COc1ccc(C(CCNCc2ccc(N(C)C)cc2)c2ccccc2)cc1 (centres undefined)	ATXN2 expr inh inconclusive, TGFb SMAD3 inh inconclusive, S2 tox 22µM
